Experimental data: ChEMBL document CHEMBL4513216, “Probing the Open Global Health Chemical Diversity Library for Multistage-Active Starting Points for Next-Generation Antimalarials” (ACS Infect Dis, 2020)
Out of some 69,000 compounds screened, about 8,600 (12%) showed an effect of 50% or more. This is one part of a sample in which strong results are shown more often than they occur.

tested on: Plasmodium berghei; experiment: Screen against P. berghei liver stage (PbLuc), transformed with Luciferase, at 10uM; assay type: functional, HepG2; conditions: tested at 10 uM

Row | Compound | INHIBITION
1 | Cc1nnc(NC(=O)c2c3c(nn2C2CCS(=O)(=O)C2)CCC3)s1 (stereo not drawn) | -90.8%
2 | O=C1Nc2ccccc2C12CCCN(Cc1ccc3c(c1)OCCO3)C2 (stereo not drawn) | 43.3%
3 | COc1cc2nc3n(c(=O)c2cc1OC)CCN(C(=O)C1CC1)CC3 | 35.2%
4 | COc1ccc2nnc(CCCC(=O)NCc3ccccc3F)n2n1 | -6.09%
5 | COCCC(=O)N(C)CCC1=CCN(C)CC1 | -6.274%
6 | O=C(COc1ccccc1)N1CCCC1c1ccc[nH]1 (stereo not drawn) | -23.3%
7 | CCCn1ncc(C(=O)N2CCCC(OCc3ccccn3)C2)c1C (stereo not drawn) | -38.6%
8 | Cc1cc(C(=O)N2C[C@@H]3CC[C@H]2CN(C)C3)ccc1Cl | 18.2%
9 | O=S(=O)(Cc1ccccc1F)N1CCCC1c1nnc2n1CCCCC2 (stereo not drawn) | 20.1%
10 | CCn1cnnc1C1CCN(C(=O)c2ccccc2F)CC1 | 21%
11 | COc1ccc(CN2C[C@@H]3CN(Cc4ccoc4)C[C@@H]3C2=O)cc1 | -4.82%
12 | c1ccc(OCc2n[nH]c3c2CN(Cc2cccs2)C3)nc1 | -0.804%
13 | CN(Cc1ccc(OC(F)F)cc1)C(=O)CS(=O)(=O)c1ccc(Cl)cc1 | 34.7%
14 | C[C@@H]1CN(S(C)(=O)=O)C[C@]12CCN(Cc1cccnc1)C2=O | -28.2%
15 | Cc1ccc(S(=O)(=O)N2C[C@H]3C[C@H](NC(=O)c4ccn(C)n4)[C@H]3C2)cc1 | 38.7%
16 | Cc1cc(C)n(CC2CCN(CC(O)COc3ccccc3)CC2)n1 (stereo not drawn) | 26.8%
17 | Cc1cnc(N2CCCn3c(nnc3Cn3cccn3)C2)nc1 | 16.9%
18 | c1csc(COC[C@H]2CCC[C@]23CN(Cc2ccoc2)CCO3)n1 | 63.7%
19 | Cc1nc(C)c(C(=O)N2CCc3nnc(C4CCCCN4C)n3CC2)o1 (stereo not drawn) | -4.68%
20 | O=C(NCC1CC1)[C@@H]1CC[C@@H]2[C@@H](CCN2Cc2ccc(F)c(F)c2)O1 | 32.2%
21 | CN(C)C[C@H]1OC[C@@H]2CCN(S(=O)(=O)c3ccccc3)C[C@@H]21 | 26.7%
22 | Cc1nn(C)c(Cl)c1C1CCCN1Cc1cccc(C(N)=O)c1 (stereo not drawn) | 11.2%

Row | Compound | INHIBITION
23 | CC(C)N(Cc1ccccn1)C(=O)CCOc1cccc(F)c1 | -1.32%
24 | CC(C)C(=O)NCc1ccc(N2CCCC2)nc1 | -24.2%
25 | O=C(c1ccccn1)N1CCC2(CC1)COC(COc1cccnc1)C2 (stereo not drawn) | 5.67%
26 | COCCC(=O)N1CCC2(CC1)CN(C(C)=O)Cc1ccccc1O2 | 14.805%
27 | Cc1csc(NC(=O)CN2CCc3c(nc(C4CC4)n3C)C2)n1 | 67.4%
28 | COC1CCN(C(=O)c2ccccc2NCc2cccnc2)CC1 | -30%
29 | CCN(CC)C(CNC(=O)c1c(C)noc1C(C)C)c1ccsc1 (stereo not drawn) | 33.7%
30 | COCCC(=O)N1CCC2(CCCN2Cc2ccccc2)C1 (stereo not drawn) | -22.5%
31 | COc1cccc([C@H]2CN(C(=O)c3nnc4n3CCCC4)C[C@@H]2N)c1 | 58.1%
32 | CN(Cc1nccn1CC(F)(F)F)C(=O)c1cccc(C#N)c1 | 41.1%
33 | CC(C)c1nccn1C1CCCN(C(=O)CCNS(C)(=O)=O)C1 (stereo not drawn) | 36.1%
34 | Cn1cc(-c2cnc(N3CCOCC3)nc2)cc1C(=O)NCCO | 35.8%
35 | C1CCN(CCOC2CCNCC2)CC1 | 3.63%
36 | CNCc1cc(F)ccc1Oc1ccc(F)cc1 | 29.3%
37 | Cc1cnc(N)c(C(=O)C2CCN(C(=O)C3CCC3)CC2)c1 | 13.5%
38 | CN(C)c1cc(C2CCCN(C(=O)c3ccc(=O)[nH]n3)C2)ccn1 (stereo not drawn) | 34.1%
39 | CC1CN(Cc2cnn(C)c2)CCN1c1ccc2nncn2n1 (stereo not drawn) | 10%
40 | Cc1cc(C)c(C(=O)N2CCCC(O)(CN3CCCC3)C2)cc1C (stereo not drawn) | 34.9%
41 | COCCN1CCN(Cc2ccc(OCc3nccn3C)cc2)CC1 | -3.7%
42 | Cc1cc(C(=O)N(C)C(C)CC(C)C)on1 (stereo not drawn) | 20.9%
43 | Cn1nc(CNC(=O)C2CCC2)cc1C1CC1 | -34.5%
44 | CC(C)n1nc(CN2CCCC2)c2c1CN(CC1CC1)CC2 | 58.3%

Row | Compound | INHIBITION
45 | Cc1nc(CC2CCN(Cc3ccc(CCC(C)(C)O)cc3)CC2)no1 | 60.7%
46 | COc1ccc(F)c(CN2CCCC(O)(CNCc3ccoc3)C2=O)c1 (stereo not drawn) | 34.1%
47 | CCc1nc(C)c(CN2CCOC(CCCC(C)C)C2)[nH]1 (stereo not drawn) | 68.9%
48 | Cc1ccn(-c2ccc(NCc3cccnc3N3CCCCC3)nn2)n1 | 34.4%
49 | CN(Cc1ccco1)[C@@H]1CN(C(=O)c2cnccn2)C[C@@H]2CCCO[C@@H]21 | -2.17%
50 | O=C(N1CCOCC1)N1CCc2ncc(CN3CCCCC3)n2CC1 | 15.9%
51 | C=C(C)C(=O)N1CCC(C(=O)c2cc(C)cnc2N)CC1 | 68.8%
52 | CC(C)Oc1ncnc2c1CCN(C(=O)c1cccn1C)CC2 | 7.39%
53 | O=C(Cn1nc2c(cc1=O)CSCC2)N[C@@H](Cc1ccccc1)C(=O)O | -5.51%
54 | Cc1ccc(-c2cnc3n2CCN(C)C32CCN(CC3CC3)CC2)cc1 | -12.1%
55 | Cc1ccc(CN(Cc2ncc[nH]2)C2CC(C)(C)NC(C)(C)C2)o1 | 91.6%
56 | CC(=O)N(C)c1nc(CN2CCN(c3nccs3)CC2)cs1 | 38.3%
57 | CCc1nnc(CN(C)c2nc(C(C)C)nc3c2cnn3C)o1 | 53.5%
58 | Cc1ccc2c(c1)C1(CCNCC1)CC2NC(C)C (stereo not drawn) | -22.7%
59 | Cc1ccc(CN2CCC(F)(F)C3(CCN(c4cnccn4)C3)C2)o1 (stereo not drawn) | 35.1%
60 | CC(C)OCc1ncn2c1CN(Cc1nccs1)CCC2 | 46.2%
61 | COCC(C)N(C)C(=O)CCc1c(C)nc2c(C#N)cnn2c1C (stereo not drawn) | 63.8%
62 | CC(=O)N1CCCC2(CN(Cc3ccc(C)s3)CCO2)C1 (stereo not drawn) | -46.8%
63 | CC(C)c1cc(C(=O)N2CCCC3(CCNC3)C2)no1 (stereo not drawn) | 40.2%
64 | CC(=O)N(CCc1ccccc1)CC(=O)Nc1ccccc1C#N | 45.8%
65 | COc1ccc(F)c(CN2CCCC(O)(CNCc3ncc[nH]3)C2=O)c1 (stereo not drawn) | 33.2%
66 | CC(C)NC(=O)N1CCCCC1c1nnc2n1CCNC2 (stereo not drawn) | 54.9%

Row | Compound | INHIBITION
67 | O=C(Nc1nccs1)C1CCN(Cc2cccc3c2OCCO3)CC1 | 37.6%
68 | CN(C1CCCN(c2ccccn2)C1)S(C)(=O)=O (stereo not drawn) | -2.25%
69 | OC(CN(Cc1ccccc1)Cc1cscn1)c1cccs1 (stereo not drawn) | 9.72%
70 | CC(C)=CCN1CCN(CCCOc2ccccc2)[C@H]2CS(=O)(=O)C[C@H]21 | -25.7%
71 | COC(=O)c1ccc(N2CCN(C(=O)c3cc(C)on3)C(C)C2)cc1 (stereo not drawn) | 54.3%
72 | CC(C)N1CCC(c2cccc(C(=O)N(C)C)n2)CC1 | -7.66%
73 | Cc1cc(NC(=O)CCn2nc(C)c3ccccc32)n(C)n1 | 26.7%
74 | COC(=O)c1c(Cl)c(C2CC2)nc2onc(C)c12 | 47.2%
75 | Cc1nc(CN2CCc3ncnc(-c4ccsc4)c3CC2)cs1 | 60.2%
76 | O[C@@H]1CC(CNCc2cccc(Cl)c2)(COc2cnccn2)C[C@@H]1O (stereo partly drawn) | -4.26%
77 | Cc1cccc(Nc2cc(C3CCCN(CC(N)=O)C3)ccn2)n1 (stereo not drawn) | 81.55%
78 | COc1ccc(-n2cnnc2SCC(=O)NC(C)C)cn1 | 64.5%
79 | O=C1[C@H]2CN(C3CCOCC3)C[C@H]2CN1Cc1ccncc1 | -2.46%
80 | COc1cc(-c2cc(-c3ccn(C)c3)nc(N)c2C#N)cc(OC)c1O | 71.2%
81 | Cc1cc(CN(C)c2nc(-c3ccco3)nc3c2CCN(C)CC3)on1 | 30%
82 | Cc1nc(CN2CCCN(CCOc3ccc(C#N)cc3)CC2)no1 | 56.6%
83 | CC[C@H]1N(C)CCC[C@]12CCC(=O)N2Cc1ccncc1 | 43.2%
84 | CN(CCC#N)C(=O)Cn1nnnc1C(C)(C)C | 61.9%
85 | COc1ccc(CN(C(=O)C2CCOCC2)c2ccncc2)cc1 | 1.7%
86 | COc1ccc(-c2cc(C3CCNCC3)nc(C)n2)cc1 | -29.9%
87 | Cc1ccnn1CCC(=O)N1CCOC(CCc2ccccc2)C1 (stereo not drawn) | 44.3%
88 | CCn1cc(NC(=O)NCC(C)N(C)C2CC2)cn1 (stereo not drawn) | -62.8%

Row | Compound | INHIBITION
89 | Cn1c(N2CCOCC2)nc2cc(C(=O)NCc3cccnc3)ccc21 | 48.2%
90 | Cc1cc2ccccc2n1CCC(=O)NCCCc1nnc(N)s1 | 0.426%
91 | O=C(CCn1ccnc1)N1CC[C@H](Oc2ccc(F)cc2)[C@@H](O)CC1 | 32.05%
92 | COc1ccc2c(c1)OCC(CNC(=O)c1cnc(O)cn1)C2 (stereo not drawn) | 12.9%
93 | Cc1cnn(CC2CCCCN2Cc2c(C)noc2C)c1 (stereo not drawn) | 26.09%
94 | Cc1cc(C)nc(C2CCN(C(=O)CCn3ncc4ccccc43)C2)n1 (stereo not drawn) | 9.93%
95 | CCOCC(=O)N1CC[C@@H]2O[C@@H](C)C[C@H]2C1 | 43.9%
96 | CCCC1CCCN(C(=O)CCn2cccn2)CC1 (stereo not drawn) | 30.76%
97 | COc1ccc(CNC(=O)c2ccc(Cl)cc2F)cc1C(=O)O | -8.55%
98 | Cn1cnnc1C1CCCN(C(=O)c2ccccn2)C1 (stereo not drawn) | 13.6%
99 | C[C@@H]1CN(C(=O)NC2CC2)C[C@]12CCN(c1ccsc1)C2=O | 17.1%
100 | COc1ccccc1S(=O)(=O)Nc1cnc(O)cc1C | -13.6%
101 | COc1cc(CNC(=O)c2cc(Cl)ccc2F)ccn1 | 11.4%
102 | Cc1ccc(CN2CCCC23CCN(S(=O)(=O)c2ccccc2)C3)o1 (stereo not drawn) | 34.7%
103 | CCc1cnc(NCCS(=O)(=O)N(C)C)nc1 | 61.3%
104 | CN(C)c1ccc(-c2cc(=O)n3c(n2)CCCCC3)cc1 | 35.1%
105 | CC(c1cc(F)ccc1F)N(C)C(=O)NCc1ccnc(N(C)C)c1 (stereo not drawn) | 21.6%
106 | Cc1noc(C)c1CN(C)Cc1csc(-c2ccc(C(C)C)cc2)n1 | 91.1%
107 | COc1ccc(-c2cnc(CN3CCCC3CO)o2)cc1 (stereo not drawn) | 15.1%
108 | CCOCC1(CNCc2cc(O)c3cc(C)ccc3n2)CC1 | 35.4%
